Assay [1] in a line: qHTS RealTime-Glo MT Cell Viability Assay in HEK293 cells - 16 hour (AID 1224872). Also: nearly all actives have a fitted effect of over 50% in size. Also: potency is read from the fitted curve at half-maximal effect. The method, boiled down:
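Assay medium contained NanoLuc luciferase plus cell-permeant prosubstrate, added with HEK293 cells at 600 cells/well. After 5 h at 37 C/5% CO2 compounds were added; plates stayed at 37 C for 40 h with serial luminescence reads.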
On the technique in general: qHTS replaces the single test concentration by a dilution series.

The nature of assay [2]: qHTS RealTime-Glo MT Cell Viability Assay in HepG2 cells - 8 hour (AID 1224873). Also: nearly all actives have a fitted effect of over 55% in size. The method, boiled down: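 Real-time viability: cells seeded at 600 per well together with NanoLuc and cell-permeant prosubstrate, compounds added after 5 h incubation. Luminescence tracked at 0, 8, 16, 24, 32 and 40 h of exposure.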
Assay [3] is described as follows: A CellTox Green Cytotoxicity Assay to monitor cytotoxicity in HEK293 cells - 24 hour (AID 1224875). Also: nearly all actives have a fitted effect of over 45% in size. Also: potency is read from the fitted curve at half-maximal effect. An outline of the steps:
(§1)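 Tox21 screen in HEK293: membrane-impermeant cyanine dye fluoresces on binding dead-cell DNA; compound pinned 5 h post-seeding, plates held at 37 C, signal read repeatedly through 40 h.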

The nature of assay [4]: A CellTox Green Cytotoxicity Assay to monitor cytotoxicity in HepG2 cells - 16 hour (AID 1224876). Also: nearly all actives have a fitted effect of over 45% in size. An outline of the steps:
(§2)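 Measurements at 0, 8, 16, 24, 32 and 40 h of treatment captured CellTox Green fluorescence in HepG2 cells that had been co-plated with reagent and preincubated 5 h at 37 C/5% CO2.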

Assay [5] is described as follows: qHTS RealTime-Glo MT Cell Viability Assay in HepG2 cells - 32 hour (AID 1224877). Also: nearly all actives have a fitted effect of over 55% in size. Also: potency is read from the fitted curve at half-maximal effect. The method, boiled down:
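qHTS, HepG2, 600 cells/well, RealTime-Glo (NanoLuc + prosubstrate) added with cells; 5 h preincubation; DMSO compound addition; 37 C; luminescence at 0/8/16/24/32/40 h.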

The nature of assay [6]: A CellTox Green Cytotoxicity Assay to monitor cytotoxicity in HepG2 cells - 40 hour (AID 1224879). Also: nearly all actives have a fitted effect of over 40% in size. Also: potency is read from the fitted curve at half-maximal effect. The method, boiled down: as §2
The nature of assay [7]: qHTS RealTime-Glo MT Cell Viability Assay in HEK293 cells - 0 hour (AID 1224880). Also: top concentration of the series differs between compounds; nearly all actives have a fitted effect of over 45% in size. The method, boiled down: (§3)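 HEK293 + NanoLuc + prosubstrate, 600 cells/well; 5 h, 37 C/5% CO2; compound 23 nL in DMSO by pintool; 37 C; luminescence read at 0, 8, 16, 24, 32 and 40 h time points.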
A short description of assay [8]: A CellTox Green Cytotoxicity Assay to monitor cytotoxicity in HEK293 cells - 32 hour (AID 1224881). Also: nearly all actives have a fitted effect of over 40% in size. Also: potency is read from the fitted curve at half-maximal effect. An outline of the steps: as §1
Assay [9] is described as follows: qHTS RealTime-Glo MT Cell Viability Assay in HEK293 cells - 40 hour (AID 1224874). Also: nearly all actives have a fitted effect of over 50% in size. Also: potency is read from the fitted curve at half-maximal effect. To be noted: RealTime-Glo luminescence; max response: stronger effect = lower value. The method, boiled down: as §3
Assay [10] can be described thus: A CellTox Green Cytotoxicity Assay to monitor cytotoxicity in HepG2 cells - 24 hour (AID 1224878). Also: nearly all actives have a fitted effect of over 45% in size. Also: potency is read from the fitted curve at half-maximal effect. An outline of the steps: as §2

SMILES strings stand for the structures. Results filed as inconclusive are left out. A number with no mark means an inactive call. Calls of active or inactive are those of the source. Calls follow the shape of the dose curve; as a rule, active = well fitted curve in the direction sought with a large enough effect in the repeat runs; inconclusive = weak or mixed curves; inactive = no such curve, though single readings can be large; an effect the other way counts as inactive or inconclusive.
% is scaled to controls: 0 for no effect and ±100 for the full control effect.

For the compound `C(CCOCC1CO1)COCC1CO1` (configuration not stated), the Potency entry in assay [1], in assay [2], in assay [3], in assay [4], in assay [5] and in assay [6] was “inactive” in each case. The Potency entry in [8] is “inactive”. Further, the outcome in assay [7] was inactive.

`CCCCOC(=O)[C@@H](C)Oc1ccc(Oc2ccc(C#N)cc2F)cc1`: the Potency is 13.7 µM (active) in [1] and 38.7 µM (active) in assay [9]. Besides, the Potency entry in [3], in [4], in assay [5], in assay [10], in [6] and in assay [8] was “inactive” each time. In assay [7], the compound was called inactive.

`CCc1cc2c(s1)-n1c(C)nnc1CN=C2c1ccccc1Cl`: the Potency result in assay [1], in assay [2], in assay [4], in [5] and in assay [6] was “inactive” each time. Besides, the compound was classed as inactive in [7].

Regarding `CC1(C)C(=O)NC(=O)NC1=O`, the Potency result in [1], in assay [2], in assay [4], in assay [5] and in assay [6] was “inactive” in each case. For the same compound, in [7], the compound was called inactive.

As for `C=CCC1=C(C)[C@@H](OC(=O)[C@@H]2[C@@H](C=C(C)C)C2(C)C)CC1=O`, the Potency in assay [1] was 11 µM (active); in [6] it was 49 µM (active). For the same compound, the Potency result in [2], in assay [4] and in [5] was “inactive” each time. Moreover, the outcome in [7] was inactive.

Take `O=C1CN2CCOC2(c2ccccc2Cl)c2cc(Cl)ccc2N1` (configuration not stated): the Potency result in assay [1], in assay [3], in [4], in [5], in assay [10] and in [6] was “inactive” in each case. Also, the Potency entry in assay [8] is “inactive”. In [9], the max response was -7.26%. In addition, the compound was called inactive in assay [7].

Take `COP(N)(=S)Oc1ccccc1C(=O)OC(C)C` (configuration not stated): the Potency entry in assay [1], in assay [3], in assay [4], in [5], in assay [10] and in [6] was “inactive” each time. In [8], the Potency entry is “inactive”. Moreover, the max response in assay [9] was -8.89%. Also, the result in assay [7] was inactive.

As to `COc1cccc2c1cc([N+](=O)[O-])c1c(C(=O)O)cc3c(c12)OCO3`, the results for the Potency in [1] and in assay [10] were 12.3 µM (active) and 21.9 µM (active), respectively. Besides, the Potency entry in [2], in assay [3], in assay [4] and in [8] was “inactive” throughout.

On to `O=S(=O)(O)C(F)(F)C(F)(F)C(F)(F)C(F)(F)C(F)(F)C(F)(F)F`, for which the Potency result in [1], in assay [3], in assay [4], in assay [5], in assay [10] and in [6] was “inactive” each time. Moreover, the Potency entry in assay [8] was “inactive”. Besides, the max response in assay [9] is 2.43%. In assay [7], the call was inactive.

As for `COc1ncc(F)c2nc(S(=O)(=O)Nc3c(F)cccc3F)nn12`, the Potency entry in [1], in assay [2], in assay [4], in [5] and in assay [6] was “inactive” throughout. Besides, the figures for the Potency in assay [3] and in assay [8] were 12.4 µM (active) and 13.9 µM (active), respectively. Moreover, in assay [7], the call was inactive.

For `CCC/C(=N\OCC)C1=C(O)CC(CC(C)SCC)CC1=O` (configuration not stated), the Potency result in [1], in [2], in assay [3], in assay [4], in assay [5] and in assay [6] was “inactive” in each case. In addition, in assay [8], the Potency result was “inactive”. Moreover, the call in assay [7] was inactive.

On to `CCCCP(CCCC)CCCC`, for which the Potency entry in assay [1], in assay [3], in assay [4], in [5], in assay [10] and in assay [6] was “inactive” in each case. For the same compound, in assay [8], the Potency result is “inactive”. The max response in assay [9] was -4.34%. In addition, the outcome in [7] was inactive.

Turning to `C=C(C)CN(CC)c1c([N+](=O)[O-])cc(C(F)(F)F)cc1[N+](=O)[O-]`, the Potency entry in assay [1], in [3], in assay [4], in assay [5], in assay [10] and in assay [6] was “inactive” each time. For the same compound, the Potency entry in assay [8] was “inactive”. The max response in assay [9] was 0.654%. Moreover, in assay [7], the compound was called inactive.

In the case of `[Cl][Sn]([Cl])([Cl])[Cl]`, the Potency entry in assay [1], in assay [2], in assay [4], in assay [5], in assay [10] and in assay [6] was “inactive” in each case. For the same compound, the compound was classed as inactive in assay [7].

Regarding `Oc1c(Cl)cccc1Cl`, the Potency result in [1], in assay [3], in [4], in [5], in assay [10] and in [6] was “inactive” in each case. For the same compound, in [8], the Potency result was “inactive”. Further, the max response in assay [9] is 0.323%. Also, the call in [7] was inactive.

Regarding `O=C(Cc1ccccc1)OCc1ccccc1`, the Potency entry in assay [1], in assay [3], in assay [4], in assay [5], in assay [10] and in [6] was “inactive” throughout. In assay [9], the max response is -18.6%. Besides, in assay [7], the compound was classed as inactive.

Take `Cc1coc2c1CCC(C)C2` (configuration not stated): the Potency entry in assay [1], in assay [2], in assay [3], in assay [4], in assay [5] and in [6] was “inactive” each time. Besides, the Potency result in assay [8] was “inactive”. Further, the call in assay [7] was inactive.

For the compound `COP(=S)(OC)Oc1ccc(S(N)(=O)=O)cc1`, the Potency result in assay [1], in assay [3], in assay [4], in assay [5], in [10] and in [6] was “inactive” throughout. In [8], the Potency entry is “inactive”. In addition, the max response in [9] was -1.36%. In addition, in [7], the compound was classed as inactive.

Regarding `O=C(O)c1ccc2[nH]cc(CCCCN3CC=C(c4ccccc4)CC3)c2c1`, the Potency entry in [1], in [3], in assay [4], in assay [5], in assay [10] and in [6] was “inactive” throughout. In addition, in assay [8], the Potency entry was “inactive”. In assay [9], the max response is -1.51%. Also, the compound was called inactive in assay [7].

In the case of `CCCCCCI`, the Potency entry in assay [1], in assay [3], in assay [4], in assay [10], in assay [6] and in assay [8] was “inactive” in each case. Further, in assay [9], the max response was -0.352%. For the same compound, the Potency in assay [5] is 34.7 µM (active). Further, the outcome in assay [7] was inactive.

Turning to `COC(=O)c1ccccc1S(=O)(=O)NC(=O)Nc1nc(C)cc(C)n1`, the Potency result in [1], in assay [3], in [4], in assay [5], in assay [6] and in assay [8] was “inactive” in each case. Further, the max response in assay [9] was 7.64%. Besides, in assay [7], the compound was called inactive.

Consider `N#Cc1ccncc1`, for which the Potency entry in assay [1], in assay [3], in assay [4], in [5], in [10] and in assay [6] was “inactive” throughout. Moreover, the Potency entry in [8] is “inactive”. In addition, the max response in assay [9] is 11.4%. In addition, in assay [7], the compound was classed as inactive.

Consider `Cc1ncc(CNC(=O)N(CCCl)N=O)c(N)n1`, for which the Potency entry in assay [1], in [3], in assay [4], in assay [5], in assay [10] and in [6] was “inactive” each time. The Potency entry in assay [8] is “inactive”. Moreover, the call in [7] was inactive.

Turning to `CCOP(=S)(OCC)Oc1ncn(-c2ccccc2)n1`, the Potency entry in assay [1], in [3], in assay [4], in assay [5], in assay [10] and in [6] was “inactive” each time. In addition, the Potency result in assay [8] was “inactive”. The compound was called inactive in assay [7].

Consider `CSc1nc(N=[N+]=[N-])nc(NC(C)C)n1`, for which the Potency result in [3], in [4], in assay [5], in assay [10], in assay [6] and in [8] was “inactive” throughout. Further, in assay [7], the outcome was inactive.

For `COc1cccc(C(=O)NN(C(=O)c2cc(C)cc(C)c2)C(C)(C)C)c1C`, the Potency result in assay [1], in assay [3], in assay [4], in assay [6] and in [8] was “inactive” each time. The max response in assay [9] was -10%. Further, the Potency in [10] is 0.616 µM (active). The call in assay [7] was inactive.

In the case of `C[C@]12CC[C@H]3[C@@H](CCC4=CC(=O)CC[C@@]43C)[C@@H]1CC[C@@H]2C(=O)O`, the Potency result in assay [1], in assay [3], in assay [4], in [5], in assay [10] and in [6] was “inactive” throughout. Also, the Potency result in assay [8] is “inactive”. Also, the call in [7] was inactive.

The record behind these values is PubChem BioAssay (Tox21).
